This note sets out measurements from PubChem BioAssay (NCATS).

The structures appear in SMILES notation. Records with an inconclusive call do not appear. A number with no mark means an inactive call. Active and inactive are the calls of the source. The call rests on the fitted dose curve; in most records, active means well fitted curve in the direction sought with a large enough effect; inconclusive means small, poorly fitted or top-dose-only effect, or another doubt; inactive means no such curve, though single readings can be large; an effect the other way counts as inactive or inconclusive.

A short description of the first assay: qHTS for Inhibitors of Plasmodium falciparum (GB4) proliferation (AID 504315).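 Further: 0% = DMSO vehicle and -100% = 0.29 µM artemisinin control; nearly all actives have a fitted effect of over 50% in size.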 The note with it: P. falciparum GB4 in erythrocytes, SYBR Green DNA, 72 h; series mostly up to 6.7 µM; activity change, negative = inhibition: at the top concentration. The method, boiled down:
(§1)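 Parasite growth measured as SYBR Green DNA fluorescence (ex 485, em 535 nm) after overnight lysis following 72 h culture at 37 °C, 0.3% parasitemia, 2.5% hematocrit. Values normalized against DMSO and 0.29 uM artemisinin controls, with plate-stack correction.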
As to `COc1cc(CCN2C(=O)NC(c3cccc(C(F)(F)F)c3)C(C(C)=O)=C2C)cc(OC)c1OC` (configuration not stated), the “activity change, negative = inhibition” value is -2.42%. On the same count and under the same terms, the same measure for `Cc1cc2c(c(=O)n1Cc1ccccc1)[C@H]1O[C@](CCCCN3C(=O)c4ccccc4C3=O)(Cc3cc(C#N)ccc31)O2`: -8.03%; for `CC1=CC[C@@H](COc2ccccc2)O[C@@]2(C1)C(=O)N(CC1CC1)c1ccccc12`: -11.6%.

The next assay in a line: qHTS for Inhibitors of Plasmodium falciparum (HB3) proliferation (AID 504318).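 Further: 0% = DMSO vehicle and -100% = artemisinin control; nearly all actives have a fitted effect of over 60% in size.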 The note with it: P. falciparum HB3 in erythrocytes, SYBR Green DNA, 72 h; series mostly up to 7.21 µM; activity change, negative = inhibition: at the top concentration. In short, it runs like this: as §1
For the compound `COC(=O)CCC(=O)OC1(C)C(=O)C=C2C=C(C3CC3)OC=C2C1=O` (configuration not stated), the “activity change, negative = inhibition” value is 1.02%. On to `COc1ccc([C@]23Cc4ccccc4[C@H](O2)c2c(cc(-c4ccccc4)oc2=O)O3)cc1`, for which the “activity change, negative = inhibition” value is -0.895%. Regarding `COCC=CC1=CC2=CC(=O)C(C)(OC(=O)c3cnc4ccccc4n3)C(=O)C2=CN1CCc1c[nH]c2ccccc12` (configuration not stated), the “activity change, negative = inhibition” value is -9.92%.

Regarding `CC1(OC(=O)c2ccc(Cl)nc2)C(=O)C=C2C=C(c3ccsc3)OC=C2C1=O` (configuration not stated), the “activity change, negative = inhibition” value is -0.49%. On the same count and under the same terms, the same measure for `CC(=O)OC[C@H]1O[C@H](CCON=C(C)CCN2CCCCc3nc(C)c(C)cc32)C=C[C@H]1OC(C)=O`: 2.55%.

`COc1ccc([C@]23Cc4cc(OC)c(OC)cc4[C@H](O2)c2c(cc(C)oc2=O)O3)cc1`: the “activity change, negative = inhibition” value is -10.6%.

On to `O=C(NC(CC1=CCCCC1)c1ccc2ccccc2c1)C(F)(F)F` (configuration not stated), for which the “activity change, negative = inhibition” value was -11.9%.

`C[C@H]1C=CCC(=O)N[C@@H](c2ccc3ccccc3c2)[C@@H](C)C=CCC(=O)N[C@@H]1c1ccc2ccccc2c1`: the “activity change, negative = inhibition” value is -7.47%. On the same count and under the same terms, the value for `COc1cccc(-c2coc3ccc(Br)cc3c2=O)c1` was -13.7%; that for `C[C@@H]1C=CCC(=O)N2[C@H](CC(=O)N[C@@H]1c1ccccc1)C[C@@H](C)[C@@H]2c1ccccc1` was -10%.

The nature of another assay: qHTS for Inhibitors of Plasmodium falciparum (CP250) proliferation (AID 504320).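 Further: plate controls were DMSO vehicle for no effect and 0.29 µM artemisinin control for full effect.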 The note with it: P. falciparum CP250 in erythrocytes, SYBR Green DNA, 72 h; series mostly up to 6.7 µM; activity change, negative = inhibition: at the top concentration. The method, boiled down:
as §1
`C=C(C(=O)C(C)(C)O)C(O)c1ccc([N+](=O)[O-])cc1` (configuration not stated): the “activity change, negative = inhibition” value was 9.08%. On the same count and under the same terms, the same measure for `COc1cc(CO[C@H]2C=C[C@@H](c3ccccc3)O[C@H]2CO)cc(OC)c1`: 8.64%; for `COc1cc([C@@H](NC(=O)C(F)(F)F)C2CCCCC=C2c2ccccc2)cc(OC)c1OC` (some centres not stated): -0.531%; for `CCOC(=O)CCN1C(=O)[C@@H]2[C@H]3[C@H](O)[C@H](O)CC(=NOCc4ccccc4)[C@@H]3CC[C@H]2C1=O`: -2.26%. The same measure, in the same setting: the same measure for `C[C@H]1C=CCC(=O)NCc2cccc(c2)CNC(=O)N[C@@H]1c1ccccc1`: 4.75%; for `COc1cc2c(cc1OC)[C@@]1(c3ccccc3)CCCC[C@H]1[C@@H]2NC(=O)C(F)(F)F`: 5.8%.

`COc1cc2c(c(OC)c1OC)[C@@]1(c3ccccc3)CCCC[C@H]1[C@@H]2NC(=O)C(F)(F)F`: the “activity change, negative = inhibition” value was -5.98%. On to `CC1=CC[C@@H](C)O[C@@]2(C1)C(=O)N(Cc1ccc(F)cc1)c1ccccc12`, for which the “activity change, negative = inhibition” value was -6.35%. Same read-out and setting: the value for `CC(=O)O[C@@H]1C(CO[Si](C)(C)C(C)(C)C)=C(Br)C(=O)[C@@H]2O[C@]12C` was 4.07%; that for `CC12C=C(C=Cc3ccc(F)cc3)C(C)(C1)C(c1ccc(F)cc1)CC2=O` (configuration not stated) was -10.2%. `COC(=O)CCC(=O)OC1(C)C(=O)C=C2C=C(C3CC3)OC=C2C1=O` (configuration not stated): the “activity change, negative = inhibition” value is 3.35%.

With `COc1ccc([C@]23Cc4ccccc4[C@H](O2)c2c(cc(-c4ccccc4)oc2=O)O3)cc1`, the “activity change, negative = inhibition” value is -1.1%. Same read-out and setting: the value for `COCC=CC1=CC2=CC(=O)C(C)(OC(=O)c3cnc4ccccc4n3)C(=O)C2=CN1CCc1c[nH]c2ccccc12` (configuration not stated) was -0.85%. Still for that read-out and setting: the same measure for `C#CCCCON=C1C[C@@H](O)[C@H](O)[C@H]2[C@@H]3C(=O)N(Cc4ccc5c(c4)OCO5)C(=O)[C@@H]3CC[C@@H]12`: 3.08%; for `CC1(OC(=O)c2ccc(Cl)nc2)C(=O)C=C2C=C(c3ccsc3)OC=C2C1=O` (configuration not stated): -4.47%; for `COC(=O)CC=C[C@@H](C)[C@@H](C=NOC[C@H]1O[C@H](c2ccccc2)C=C[C@H]1Oc1ccc(OC)cc1)N[S+](=O)([O-])c1ccc(C)cc1`: -22.3%. Same read-out and setting: the value for `CCc1cc2c(nc1CC)CCN(CCC(C)=NO[C@@H]1O[C@H](COC(C)=O)[C@@H](OC(C)=O)[C@H](OC(C)=O)[C@@H]1OC(C)=O)C2` was -0.428%; that for `CC(=O)OC[C@H]1O[C@H](CCON=C(C)CCN2CCCCc3nc(C)c(C)cc32)C=C[C@H]1OC(C)=O` was 0.803%.

With `COc1ccc([C@]23Cc4cc(OC)c(OC)cc4[C@H](O2)c2c(cc(C)oc2=O)O3)cc1`, the “activity change, negative = inhibition” value was 1.91%. Take `CC=Cc1cc2ccccc2c2c(C(=O)OC)c(C(=O)OC)c(C(=O)OC(C)(C)C)n12`: the “activity change, negative = inhibition” value is 6.07%. The same measure, in the same setting: the same measure for `O=C(NC(CC1=CCCCC1)c1ccc2ccccc2c1)C(F)(F)F` (configuration not stated): 4.82%.

With `COCCN1C(=S)NC(c2cccc(F)c2)C(C(=O)OC)=C1C` (configuration not stated), the “activity change, negative = inhibition” value was 1.58%. With `C[C@H]1C=CCC(=O)N[C@@H](c2ccc3ccccc3c2)[C@@H](C)C=CCC(=O)N[C@@H]1c1ccc2ccccc2c1`, the “activity change, negative = inhibition” value is 0.322%. Still for that read-out and setting: the value for `C[C@]12C[C@@](C)(C=C1C=Cc1ccc(C(F)(F)F)cc1)C(=O)C[C@H]2c1ccc(C(F)(F)F)cc1` was -1.61%; that for `CC12C=C(C=Cc3ccccc3)C(C)(C1)C(c1ccccc1)CC2=O` (configuration not stated) was 6.29%; that for `COc1ccc2c(c1)O[C@@H](c1cccc(C(F)(F)F)c1)[C@H](OC(=O)Nc1cc(OC)c(OC)c(OC)c1)C2=O` was -0.285%.

Turning to `C[C@H]1Cc2c(COc3ccccc3)nc3c(c2CO1)CN(S(=O)(=O)c1ccc2c(c1)OCCN2C)CC3`, the Potency result was “inactive”.

Turning to `COc1cccc(-c2coc3ccc(Br)cc3c2=O)c1`, the “activity change, negative = inhibition” value was -1.95%.

In the case of `C[C@@H]1C=CCC(=O)N2[C@H](CC(=O)N[C@@H]1c1ccccc1)C[C@@H](C)[C@@H]2c1ccccc1`, the “activity change, negative = inhibition” value was 7.65%. The same measure, in the same setting: the value for `CC12C=C(C=CCCc3ccco3)C(C)(C1)[C@H](CCc1ccco1)CC2=O` (some centres not stated) was 4.83%; that for `O=C1[C@@H]2[C@H]3[C@H](O)[C@H](O)CC(=NOC[C@@H](O)COCc4ccco4)[C@@H]3CC[C@H]2C(=O)N1Cc1ccccc1` was -1.81%. Still for that read-out and setting: the value for `Oc1ccc2c(c1-c1c(O)c(Br)cc3c1CCCC3)CCCC2` was 1.55%; that for `COC(=O)[C@@H]1CC23C(=NC(c4ccc([N+](=O)[O-])cc4)=C(C(F)(F)F)[C@@H]2N(C)c2ccccc23)N1C(C)=O` (some centres not stated) was 5.36%; that for `COC(=O)[C@]1(C=C2c3ccccc3C[C@H](OC)[C@@H]2C)[C@@H]2CC=C[C@@H]21` was -0.797%.

As for `COc1cccc([C@@H](NC(=O)C(F)(F)F)[C@@H]2CCCC=C2c2ccccc2)c1`, the “activity change, negative = inhibition” value is 8.64%. The same measure, in the same setting: the value for `COc1ccc([C@]23Cc4c(ccc5ccccc45)[C@H](O2)C2=C(CCCC2=O)O3)cc1` was 4.75%; that for `COc1cc(CCN2C(=O)NC(c3cccc(C(F)(F)F)c3)C(C(C)=O)=C2C)cc(OC)c1OC` (configuration not stated) was -0.0825%. The same measure, in the same setting: the value for `Cc1cc2c(c(=O)n1Cc1ccccc1)[C@H]1O[C@](CCCCN3C(=O)c4ccccc4C3=O)(Cc3cc(C#N)ccc31)O2` was 1.56%. In the case of `CC1=CC[C@@H](COc2ccccc2)O[C@@]2(C1)C(=O)N(CC1CC1)c1ccccc12`, the “activity change, negative = inhibition” value was 2.15%.
